Bioassay records: PubChem, Broad Institute
Rows were chosen to be rich in hits. Some 3.1% of all compounds tested hit in one or more screens of this group.
PAX8 inh HTS: PAX8 transcriptional activity inhibition | actives 1.2% (n = 360,000) | RMG-I TPO-luciferase reporter, SteadyGlo, 24 h | inhibition, % at 12.6 µM;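 active means mean replicate inhibition at least 60% with every replicate also reaching 60%; inconclusive means only one of the two criteria is met; inactive means mean below 60% and not all replicates reaching 60%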;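 further: luciferase light reporting Pax8 driven TPO promoter activity; plate controls were median of neutral control wells for no effect and mitoxantrone controls for full effect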
GSIS activator: primary screen for activators of insulin secretion dependent on glucose, INS-1E cells, GLuc reporter luminescence. INS-1E GLuc reporter insulin secretion, 2-3 h. activation, % at 16.6 µM. actives 0.61% (n = 370,000);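 active means lowest replicate activation of at least 40%, so every replicate reaches that level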;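 further: 0% = median of neutral control wells and 100% = median of IBMX positive control wells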
EWS-Fli inh: blocks EWS/Fli oncoprotein-driven transcription; AID 651661; inhibition, % at 12.6 µM; A673 NR0B1-luciferase reporter, viability-normalised; actives 0.67% (n = 350,000);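 active means mean inhibition of at least 50% after viability correction, with every replicate also passing that limit; inconclusive means mean reaches 50% but only one of two replicates passes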;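 further: firefly luciferase signal divided by Alamar Blue viability fluorescence both relative to DMSO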
HIV Env fusion: blocks HIV Env-driven cell-cell fusion. inhibition, % at 12.3 µM. HeLa-JRFL Env/CEM21 cell fusion, luciferase. actives 1.1% (n = 360,000);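 active means mean replicate inhibition score of at least 50 and every replicate individually at or above 50; inconclusive means only one of the two criteria met; inactive means mean below 50 and not all replicates reaching 50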;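 further: 0% = plate neutral controls and 100% = maraviroc near 300 nM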
miR122 inh: inhibitors of miR-122 in Huh7 cells. Huh7 miR-122 Renilla luciferase sensor, 48 h; neutral wells = 0, positive control = 100. activation (reporter increase), % at 12.5 µM. actives 0.3% (n = 340,000);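 active means mean replicate activation score at least 90 and every replicate individually at or above 90; inconclusive means only one of the two criteria met; inactive means neither criterion met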;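 further: higher luciferase means less miR-122 activity so hits act as miR-122 inhibitors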
Statin myotox sup: protects C2C12 myotubes from simvastatin toxicity; ATP luminescence, 48 h; scaled: DMSO 0, geranylgeraniol control 100; rescue of ATP level, % at 7.49 µM; actives 0.78% (n = 330,000); AID 602340;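 active means mean ATP rescue above about 67%, or every replicate alone reaching that limit, limit read from the data, passing the limit was not always enough; inconclusive means no clear call, values can overlap the other calls; inactive means mean under the limit and some replicate under it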;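 further: myotubes were challenged with 10 µM simvastatin during compound exposure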
Numbers without * were called inactive; [ ] = dose if it differs, or a comment.

Results for COc1cc(OC)cc(-c2c(-c3cccs3)c3cc(-c4ccc5c(c4)OCCO5)ccc3n2C)c1 ?
PAX8 inh HTS: 14; EWS-Fli inh: 6; HIV Env fusion: -5; Statin myotox sup: -10

How did Cc1cccc(N(C(=O)CNC(=O)c2ccco2)C(C(=O)NC2CCCCC2)c2cccnc2)c1 (configuration not stated) do in these assays?
PAX8 inh HTS: 5; GSIS activator: -2; EWS-Fli inh: 2; HIV Env fusion: 41; Statin myotox sup: -9

What do the screens show for `CN1CCN(C(=O)c2ccc3c(c2)N(C)C(=O)/C(=C/c2cccc(Cl)c2)S3)CC1`?
PAX8 inh HTS: 14; GSIS activator: -15; EWS-Fli inh: 16; HIV Env fusion: 0; miR122 inh: -6; Statin myotox sup: -2

Results for CN(C)CCCNC(=O)C[C@@H]1CC[C@H]2[C@H](COc3ccc(NC(=O)C4CCC4)cc3C(=O)N2C)O1 ?
PAX8 inh HTS: 0; GSIS activator: 3; EWS-Fli inh: -18; miR122 inh: 26[16.7 µM]; Statin myotox sup: -23

How did COc1ccc(S(=O)(=O)N(C)C[C@H]2Oc3c(NC(=O)c4ccc(-c5nccs5)cc4)cccc3C(=O)N([C@@H](C)CO)C[C@H]2C)cc1 do in these assays?
GSIS activator: -14; EWS-Fli inh: -7; HIV Env fusion: -8[16.7 µM]; miR122 inh: -2[16.7 µM]

Results for Cc1ccc(C)c(S(=O)(=O)Nc2ccc(C(=O)N3CCCCC3)cc2)c1 ?
PAX8 inh HTS: -1; GSIS activator: -21; EWS-Fli inh: 3; HIV Env fusion: -5; miR122 inh: 109*; Statin myotox sup: 0

How did CCCc1nnc(N2C(=O)c3cccc4cccc(c34)C2=O)s1 do in these assays?
miR122 inh: -1; Statin myotox sup: 85*

Results for C[C@H](CO)N1C[C@H](C)[C@@H](CN(C)C(=O)CCCN(C)C)OCCCC[C@H](C)Oc2ccc(NC(=O)Nc3ccc(C(F)(F)F)cc3)cc2C1=O ?
PAX8 inh HTS: -3; GSIS activator: 23; EWS-Fli inh: -5; HIV Env fusion: -22[16.7 µM]; miR122 inh: -4[16.7 µM]; Statin myotox sup: 90*

How did CCCCNC(=O)C(Sc1ccccc1)c1ccccc1 (configuration not stated) do in these assays?
PAX8 inh HTS: 145*; EWS-Fli inh: -9; miR122 inh: 0

How did COc1cccc(C(=O)Nc2ccc3c(c2)OC[C@@H](C)N(CCc2ccccc2)C[C@H](C)[C@H](OC)CN(C)C3=O)c1 do in these assays?
PAX8 inh HTS: 4; GSIS activator: -4; EWS-Fli inh: -4; Statin myotox sup: 36

What do the screens show for `O=C(NCc1ccco1)c1ccc(Cn2c(=O)c3ccccc3n(Cc3cccc(Cl)c3)c2=O)cc1`?
HIV Env fusion: 89*; Statin myotox sup: -7

Results for CC(C)NC(=O)Cn1c(=O)n(CC(=O)N2CCCCC2)c(=O)c2sccc21 ?
PAX8 inh HTS: 4; GSIS activator: -4; EWS-Fli inh: -2; HIV Env fusion: -2; miR122 inh: -1; Statin myotox sup: 101*

How did C[C@@H]1CN([C@@H](C)CO)C(=O)c2cc(NS(=O)(=O)c3ccc(Cl)cc3)ccc2O[C@@H]1CN(C)Cc1ccc(Cl)c(Cl)c1 do in these assays?
PAX8 inh HTS: 5; GSIS activator: -7; EWS-Fli inh: 15; HIV Env fusion: -31[16.7 µM]; miR122 inh: -12[16.7 µM]; Statin myotox sup: 11

What do the screens show for `Cc1noc(C)c1NC(=O)N(C)C[C@H]1OCCCC[C@@H](C)Oc2ccc(NC(=O)c3ccncc3)cc2C(=O)N([C@@H](C)CO)C[C@H]1C`?
PAX8 inh HTS: -6; GSIS activator: 16; EWS-Fli inh: 2; HIV Env fusion: -13[16.7 µM]; miR122 inh: -3[16.7 µM]; Statin myotox sup: 35

How did C[C@H]1CN([C@@H](C)CO)S(=O)(=O)c2ccc(C#Cc3ccccc3F)cc2O[C@@H]1CN(C)C(=O)Cc1ccccc1 do in these assays?
PAX8 inh HTS: 59; GSIS activator: -6; EWS-Fli inh: 26; HIV Env fusion: 10[16.7 µM]; miR122 inh: 19[16.7 µM]; Statin myotox sup: -23

What do the screens show for `O=C(C[C@@H]1CC[C@H]2[C@@H](COC[C@H](O)CN2S(=O)(=O)c2ccc(F)cc2)O1)NCC1CCCCC1`?
PAX8 inh HTS: 20; GSIS activator: -9; EWS-Fli inh: 7; HIV Env fusion: 12[16.7 µM]; miR122 inh: -6[16.7 µM]; Statin myotox sup: 7

How did COc1ccc(C=C2CS(=O)(=O)CC(=Cc3ccc(OC)cc3)C2=O)cc1 do in these assays?
PAX8 inh HTS: 77*; GSIS activator: -27; EWS-Fli inh: 60*; HIV Env fusion: -49; miR122 inh: 28; Statin myotox sup: 9

Results for CC(=O)c1cccc(NC(=O)NCc2cccs2)c1 ?
PAX8 inh HTS: 5; HIV Env fusion: -3; miR122 inh: 103*; Statin myotox sup: -2

Results for O=[N+]([O-])/C(=C\Nc1ccc(F)cc1F)S(=O)(=O)c1ccccc1 ?
PAX8 inh HTS: -12; GSIS activator: 7; EWS-Fli inh: -5; HIV Env fusion: 6; miR122 inh: 1; Statin myotox sup: 1

Results for CCOc1cccc(-c2csc(C3COc4ccccc4O3)n2)c1 (configuration not stated) ?
PAX8 inh HTS: -128; GSIS activator: 126*; HIV Env fusion: -8

How did Cc1ccc(N(Cc2cc3ccccc3[nH]c2=O)C(=O)c2cccs2)cc1C do in these assays?
PAX8 inh HTS: 7; GSIS activator: -10; EWS-Fli inh: 11; HIV Env fusion: 24; miR122 inh: 2; Statin myotox sup: 101*

What do the screens show for `Cc1ccccc1S(=O)(=O)N1CC[C@@H]2[C@@H](CO)Nc3ccc(-c4ccc(F)cc4)cc3[C@@H]21`?
PAX8 inh HTS: 16; GSIS activator: -8; EWS-Fli inh: 21; miR122 inh: 157*[16.7 µM]; Statin myotox sup: -21

What do the screens show for `C[C@H]1CN([C@@H](C)CO)C(=O)Cc2cc(NS(=O)(=O)c3ccccc3)ccc2O[C@@H]1CN(C)Cc1ccc(Cl)c(Cl)c1`?
PAX8 inh HTS: inconclusive; GSIS activator: 2; EWS-Fli inh: 13; HIV Env fusion: 58*[16.7 µM]; miR122 inh: 17[16.7 µM]; Statin myotox sup: 103*

What do the screens show for `C=CCC[C@@H](Cc1ccc(F)cc1)C(=O)OC[C@@H](Cc1c[nH]c2ccccc12)NC(=O)[C@@H](CC=C)CC(=O)N(CCO)Cc1ccccc1`?
PAX8 inh HTS: 67*; GSIS activator: -8; EWS-Fli inh: 5; miR122 inh: -19; Statin myotox sup: 15

What do the screens show for `Nc1ncc(Br)cc1S(=O)(=O)NCCc1ccccc1`?
PAX8 inh HTS: -8; EWS-Fli inh: -4; HIV Env fusion: 21; miR122 inh: 105*; Statin myotox sup: -5

How did COc1cc(O)c(C(CCN2CCCCC2)c2ccc(N(C)C)cc2)c(OC)c1 (configuration not stated) do in these assays?
PAX8 inh HTS: -13; GSIS activator: 11; EWS-Fli inh: 4; HIV Env fusion: 57*; miR122 inh: 4; Statin myotox sup: -4

Results for CCOc1ccc2c(c1)-c1c(ssc1=S)C(C)(C)N2C(=O)c1ccco1 ?
PAX8 inh HTS: 16; GSIS activator: -5; HIV Env fusion: 71*; miR122 inh: 26; Statin myotox sup: -14

What do the screens show for `CNC[C@H]1Oc2ccc(NC(=O)Nc3cccc4ccccc34)cc2C(=O)N([C@H](C)CO)C[C@@H]1C`?
PAX8 inh HTS: 4; GSIS activator: 6; EWS-Fli inh: 7; miR122 inh: -1[16.7 µM]; Statin myotox sup: -12

What do the screens show for `C[C@@H]1CN([C@@H](C)CO)C(=O)c2c(c3ccccc3n2C)-c2ccccc2CO[C@H]1CN(C)S(=O)(=O)c1ccc(C#N)cc1`?
PAX8 inh HTS: 23; GSIS activator: -2; EWS-Fli inh: 7; HIV Env fusion: 69*; miR122 inh: -8; Statin myotox sup: 3

How did CCC(=O)N1CC2(C1)[C@@H](c1ccccc1)[C@H](CO)N2CCC(F)(F)F do in these assays?
PAX8 inh HTS: -8; GSIS activator: 2; EWS-Fli inh: 3
